Experimental data from PubChem BioAssay.
Inconclusive results are not listed. Active and inactive are the calls of the source. Cut-off read from the data, not from the text of the source, unless noted: active = inhibition above about 80%; inactive = the rest.

Assays:
[1] = viability loss in pontine glioma line – cell-based, SU-DIPG-XVII, MIPE5.0, CellTiter-Glo, qHTS, dose response (AID 1347060; cut-off not given, nearly all actives have AC50 up to about 26 µM;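 note: cells exposed to compound for 48 hours before viability readout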); conditions: CellTiter-Glo ATP luminescence
[2] = viability loss in pontine glioma line – cell-based, SU-DIPG-XXV, MIPE5.0, CellTiter-Glo, qHTS, dose response (AID 1347065; cut-off not given, nearly all actives have AC50 up to about 26 µM;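 note: cells exposed to compound for 48 hours before ATP readout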); conditions: CellTiter-Glo ATP luminescence
[3] = JHH-DIPG-1 glioma cell viability, MIPE5.0 library, CellTiter-Glo luminescence, qHTS (AID 1347067; cut-off not given, nearly all actives have AC50 up to about 26 µM;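 note: cells exposed to compound for 48 hours before readout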); conditions: JHH-DIPG-1 glioma viability, CellTiter-Glo ATP luminescence
[4] = viability loss in pontine glioma line – cell-based, JHH-DIPG-1, MIPE4.0, CellTiter-Glo, qHTS, dose response (AID 1347062; cut-off not given, nearly all actives have AC50 up to about 27 µM;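 for AC50: cells exposed to compound for two days before readout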); conditions: JHH-DIPG-1 viability, CellTiter-Glo ATP luminescence
[5] = viability loss in pontine glioma line – cell-based, SU-DIPG-IV, MIPE4.0, CellTiter-Glo, qHTS, dose response (AID 1347063; cut-off not given, nearly all actives have AC50 up to about 30 µM;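 note: compound exposure lasted 48 hours before the viability readout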); conditions: CellTiter-Glo ATP luminescence
[6] = viability loss in pontine glioma line – cell-based, SU-DIPG-XIII, MIPE5.0, CellTiter-Glo, qHTS, dose response (AID 1347064; cut-off not given, nearly all actives have AC50 up to about 23 µM;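 note: cells exposed to compound for 48 hours before the viability read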); conditions: CellTiter-Glo ATP luminescence
[7] = growth inhibition of DIPG cells – cell-based, MIPE5.0 library, qHTS (AID 1347068; cut-off not given, nearly all actives have IC50 up to about 30 µM); conditions: SU-DIPG-XXV viability
[8] = viability loss in pontine glioma line – cell-based, SU-DIPG-XIII, MIPE4.0, CellTiter-Glo, qHTS, dose response (AID 1347061; cut-off not given, nearly all actives have AC50 up to about 37 µM;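 note: cells exposed to compound for 48 hours before readout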); conditions: CellTiter-Glo ATP luminescence
[9] = growth inhibition of DIPG cells – cell-based, MIPE4.0 library, CellTiter-Glo luminescence, qHTS (AID 1347066; cut-off not given, nearly all actives have AC50 up to about 30 µM;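 note: cells exposed to compound for 48 hours before readout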); conditions: SU-DIPG-VI viability, CellTiter-Glo ATP luminescence
[10] = growth inhibition, single agent or in combination, cell-based, chromothripsis tumors, cisplatin or BGB combos (AID 1671449); conditions: LFS_MB_P medulloblastoma cells;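 note: cells exposed for 96 hours; 0% = vehicle DMSO and 100% = killing by high DMSO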
[11] = growth inhibition, single agent and combos, cell-based, chromothripsis tumors, cisplatin or BGB combos (AID 1671450); conditions: HDN33 neuroblastoma cells, stronger effect = higher value;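 note: cells exposed to compound for four days; 0% = vehicle DMSO and 100% = cell killing by high DMSO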
[12] = growth inhibition, single agents and combos, ICB984, cell-based, cisplatin or BGB combos, synergistic combos for chromothripsis tumors (AID 1671451; call rule not given here;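 note: cells exposed for 96 hours before readout; 0% = vehicle DMSO and 100% = killing by high DMSO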); conditions: ICB984 medulloblastoma cells, drug combinations, stronger effect = higher value
[13] = growth inhibition, single agents and combos, LFS_MB_1R, cell-based, cisplatin or BGB combos, synergistic combos for chromothripsis tumors (AID 1671452); conditions: LFS_MB_1R medulloblastoma cells, stronger effect = higher value;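 note: cells exposed for 96 hours before readout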
[14] = growth inhibition, single agents and combos, HTB85, cell-based, BGB or cisplatin IC20 combos, synergistic combos for chromothripsis tumors (AID 1671453); conditions: HTB85 osteosarcoma cells, drug combinations, stronger effect = higher value;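 note: cells exposed for 96 hours before readout; 0% = vehicle DMSO and 100% = high DMSO killing control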
[15] = growth inhibition, single agents and combos, CRL2098, cell-based, BGB or cisplatin IC20 combos, synergistic combos for chromothripsis tumors (AID 1671454); conditions: CRL2098 osteosarcoma cells, drug combinations, stronger effect = higher value;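 note: cells exposed for 96 h before readout; 0% = vehicle DMSO and 100% = killing by high DMSO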
[16] = growth inhibition, single agents and combos, HD-MB03, cell-based, BGB or cisplatin IC20 combos, synergistic combos for chromothripsis tumors (AID 1671455; in the data active = inhibition above about 83%;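 note: 0% = vehicle DMSO and 100% = high DMSO as cytotoxic control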); conditions: HD-MB03 medulloblastoma cells, stronger effect = higher value
[17] = growth inhibition, single agents and combos, UWB1.289, cell-based, BGB or cisplatin combos, synergistic combos for chromothripsis tumors (AID 1671456); conditions: UWB1.289 ovarian carcinoma cells, stronger effect = higher value;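 note: cells exposed to compound for four days; 0% = vehicle DMSO and 100% = killing by high DMSO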
[18] = growth inhibition, single agents and combos, LFS_MB_2R, cell-based, cisplatin combos, synergistic combos for chromothripsis tumors (AID 1671457); conditions: LFS_MB_2R medulloblastoma cells, stronger effect = higher value;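 note: cells exposed to compound for four days before readout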
[19] = growth inhibition, MDA-MB-436, cell-based, BGB or cisplatin combos, synergistic combos for chromothripsis tumors (AID 1671458; call rule not given here;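 note: cells exposed for 96 hours; 0% = vehicle DMSO and 100% = killing by high DMSO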); conditions: MDA-MB-436 breast carcinoma growth inhibition, drug combinations, stronger effect = higher value
[20] = UWB1.289_BRCA1 ovarian cancer growth, cell-based, BGB or cisplatin combinations (AID 1671459); conditions: UWB1.289 BRCA1 ovarian carcinoma, drug combinations, stronger effect = higher value
[21] = drug combination toxicity in non-malignant astrocytes – cell-based, BGB or cisplatin IC20 combos, cytotoxicity control for chromothriptic childhood tumor combination screen (AID 1671460); conditions: Human astrocytes, viability inhibition, drug combinations, at 0.5 µM, stronger effect = higher value;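 note: cells exposed to compounds for 96 hours before viability readout; 0% = vehicle and 100% = killing control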
[22] = BT084 cell growth, single and combined drugs, ICGC_MB145, cisplatin and BGB IC40 combos (AID 1671461); conditions: BT084 medulloblastoma cells, drug combinations, stronger effect = higher value;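 note: cells exposed to drugs for 96 hours; 0% = vehicle DMSO and 100% = high DMSO full killing control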
[23] = RCMB18 cell growth, single agent and combined, cisplatin and BGB IC40 combos (AID 1671462); conditions: RCMB18 medulloblastoma cells, stronger effect = higher value;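 note: cells exposed to compound for four days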
[24] = CRL1545 cell growth, single agent and combined, cisplatin and BGB IC20 combos (AID 1671464); conditions: CRL1545 osteosarcoma cells, stronger effect = higher value;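 note: cells exposed to compound for 96 hours before readout; 0% = vehicle DMSO and 100% = high DMSO killing control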
[25] = measured here: combination with BGB IC40, at 0.05 µM
[26] = measured here: with BGB IC20 combination, at 0.5 µM
[27] = measured here: with cisplatin IC20 combination, at 0.5 µM
[28] = measured here: combination with cisplatin, at 0.5 µM
[29] = measured here: combination with cisplatin, at 5 µM

Structure (SMILES): O=C(NCCCNc1nc(Nc2ccc(N3CCOCC3)cc2)ncc1C1CC1)C1CCC1
- AC50 [1]: 20.9 µM (active)
- AC50 [2]: 16.6 µM (active)
- AC50 [3]: 14.8 µM (active)

Structure (SMILES): CN1CCN(c2ccc([N+](=O)[O-])c3no[n+]([O-])c23)CC1
- AC50 [4]: 23.5 µM (active)
- AC50 [5]: 16.6 µM (active)
- AC50 [6]: 16.6 µM (active)
- AC50 [2]: 18.6 µM (active)
- AC50 [3]: 23.5 µM (active)
- outcome [7]: inactive

Structure (SMILES): O=C1CCC[C@@H]2[C@H]3CCCN4CCC[C@@H](CN12)[C@@H]34
- outcome [8]: inactive
- outcome [4]: inactive
- outcome [5]: inactive
- outcome [9]: inactive
- inhibition ([10]; at 0.5 µM, stronger effect = higher value): -20.9% (inactive)
- inhibition ([10]; measured here: combination with BGB IC20, at 0.005 µM): -26.5%
- inhibition ([10]; measured here: combination with BGB IC40, at 0.005 µM): -23%
- inhibition [10, 25]: -17%
- inhibition ([10]; measured here: combination with cisplatin, at 0.5 µM, stronger effect = higher value): -27.3%
- inhibition ([10]; measured here: combination with cisplatin, at 5 µM, stronger effect = higher value): 64.5%
- inhibition ([11]; BGB combo, at 5 µM): 59.7%
- inhibition ([11]; at 0.5 µM): 6.84% (inactive)
- inhibition ([11]; cisplatin combo, at 5 µM): 52.4%
- inhibition [11, 26]: -9.69%
- inhibition [11, 27]: 11.1%
- inhibition ([11]; single agent, at 5 µM): 48.2%
- inhibition ([12]; BGB IC20 combo, at 0.005 µM): 5.19%
- inhibition ([12]; BGB IC40 combo, at 0.005 µM): 0.771%
- inhibition ([12]; BGB IC40 combo, at 0.05 µM): 63.2%
- inhibition ([12]; at 0.5 µM): -0.41% (inactive)
- inhibition ([12]; cisplatin combo, at 0.05 µM): 61.6%
- inhibition ([12]; cisplatin combo, at 0.5 µM): 2.95%
- inhibition ([12]; cisplatin combo, at 5 µM): -10%
- inhibition ([12]; measured here: 5 uM single agent, at 5 µM): 1.92%
- inhibition ([13]; at 0.5 µM): 12.9% (inactive)
- inhibition [13, 25]: -3.79%
- inhibition [13, 28]: 12.5%
- inhibition [13, 29]: 79.4%
- inhibition ([14]; at 0.5 µM): 0.28% (inactive)
- inhibition ([14]; measured here: with BGB IC20, at 0.5 µM): 0.562%
- inhibition ([14]; measured here: with BGB IC20, at 5 µM): 39.5%
- inhibition ([14]; measured here: with cisplatin IC20, at 0.5 µM): -4.39%
- inhibition ([14]; measured here: with cisplatin IC20, at 5 µM): 33.8%
- inhibition ([14]; single agent, at 5 µM): 15.4%
- inhibition ([15]; at 0.5 µM): 11.9% (inactive)
- inhibition ([15]; measured here: combination with BGB at IC20, at 0.5 µM): -8.11%
- inhibition ([15]; measured here: combination with cisplatin at IC20, at 0.5 µM): 39.2%
- inhibition ([16]; at 0.5 µM): 2.42% (inactive)
- inhibition ([16]; measured here: combo with BGB at IC20, at 0.5 µM): 3.91%
- inhibition ([16]; measured here: combo with cisplatin at IC20, at 0.5 µM): -1.67%
- inhibition ([17]; at 0.5 µM): 2.22% (inactive)
- inhibition ([17]; measured here: inhibition with BGB combination, at 0.05 µM): 4.13%
- inhibition ([17]; measured here: inhibition with cisplatin combination, at 0.05 µM): 1.55%
- inhibition ([18]; at 0.5 µM): 0.58% (inactive)
- inhibition [18, 28]: 8.66%
- inhibition [18, 29]: 60.9%
- inhibition ([19]; at 0.5 µM): -3.03% (inactive)
- inhibition ([19]; measured here: BGB combination, at 0.5 µM): -5.75%
- inhibition ([19]; measured here: BGB combination, at 5 µM): 1.19%
- inhibition ([19]; measured here: cisplatin combination, at 0.5 µM): -10.4%
- inhibition ([19]; measured here: cisplatin combination, at 5 µM): 1.01%
- inhibition ([20]; BGB combination, concentration series, at 5 µM): 24%
- inhibition ([20]; at 0.5 µM): 2.45% (inactive)
- inhibition ([20]; cisplatin combination, concentration series, at 5 µM): 16.1%
- inhibition [21]: 2.72% (inactive)
- inhibition ([21]; measured here: combo with BGB IC20): 3.13%
- inhibition ([21]; measured here: combo with cisplatin IC20): 4.87%
- inhibition ([22]; at 0.5 µM): 3.62% (inactive)
- inhibition ([22]; cisplatin combination, at 0.5 µM): 3.61%
- inhibition ([22]; cisplatin combination, at 5 µM): 62.6%
- inhibition ([22]; measured here: BGB IC40 combination 0.05 uM, at 0.05 µM): -11%
- inhibition ([22]; single agent, at 5 µM): 75.7%
- inhibition ([23]; at 0.5 µM): -5.51% (inactive)
- inhibition ([23]; cisplatin combo, at 5 µM): 33.7%
- inhibition ([23]; measured here: BGB IC40 combination, at 0.05 µM): -15.6%
- inhibition [23, 28]: -27.9%
- inhibition ([23]; single agent, at 5 µM): 31.3%
- inhibition ([24]; at 0.5 µM): 8.42% (inactive)
- inhibition [24, 26]: -16.4%
- inhibition [24, 27]: 19.6%
- inhibition ([24]; single agent, at 0.05 µM): -32.9%
- inhibition ([24]; single agent, at 5 µM): -58%
